HP1b chromo inh = inhibitors of HP1-beta chromodomain binding to methylated histone tails; AlphaScreen HP1-beta / biotin-H3K9me3 peptide binding; Potency, µM (top dose mostly 114 µM), for the others: at the top dose activity change, negative = inhibition, actives largely listed as inhibitors; 0.56% of 390,000 active; AID 540317; note: nearly all actives have a fitted effect of over 70% in size
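Compound inhibition of the preformed complex between 50 nM HP1-beta and 50 nM biotinylated H3K9me3 peptide was read by AlphaScreen. Buffer was PBS pH 7.4 with 0.01% Tween-20. Incubations ran 30 min at room temperature, with 10 ug/mL donor/acceptor beads.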
BAZ2B block = blocks human BAZ2B; Q9UIF8; AlphaScreen BAZ2B-H3K14Ac peptide displacement; Potency, µM (series often up to 114 µM), for inactives: at the highest dose activity change, negative = inhibition, hits mostly inhibitors; 4.4% of 360,000 active; note: % is set by controls: 0 for no effect and ±100 for the full control effect; nearly all actives have a fitted effect of over 60% in size
Target sequence (Q9UIF8 whole entry, looked up): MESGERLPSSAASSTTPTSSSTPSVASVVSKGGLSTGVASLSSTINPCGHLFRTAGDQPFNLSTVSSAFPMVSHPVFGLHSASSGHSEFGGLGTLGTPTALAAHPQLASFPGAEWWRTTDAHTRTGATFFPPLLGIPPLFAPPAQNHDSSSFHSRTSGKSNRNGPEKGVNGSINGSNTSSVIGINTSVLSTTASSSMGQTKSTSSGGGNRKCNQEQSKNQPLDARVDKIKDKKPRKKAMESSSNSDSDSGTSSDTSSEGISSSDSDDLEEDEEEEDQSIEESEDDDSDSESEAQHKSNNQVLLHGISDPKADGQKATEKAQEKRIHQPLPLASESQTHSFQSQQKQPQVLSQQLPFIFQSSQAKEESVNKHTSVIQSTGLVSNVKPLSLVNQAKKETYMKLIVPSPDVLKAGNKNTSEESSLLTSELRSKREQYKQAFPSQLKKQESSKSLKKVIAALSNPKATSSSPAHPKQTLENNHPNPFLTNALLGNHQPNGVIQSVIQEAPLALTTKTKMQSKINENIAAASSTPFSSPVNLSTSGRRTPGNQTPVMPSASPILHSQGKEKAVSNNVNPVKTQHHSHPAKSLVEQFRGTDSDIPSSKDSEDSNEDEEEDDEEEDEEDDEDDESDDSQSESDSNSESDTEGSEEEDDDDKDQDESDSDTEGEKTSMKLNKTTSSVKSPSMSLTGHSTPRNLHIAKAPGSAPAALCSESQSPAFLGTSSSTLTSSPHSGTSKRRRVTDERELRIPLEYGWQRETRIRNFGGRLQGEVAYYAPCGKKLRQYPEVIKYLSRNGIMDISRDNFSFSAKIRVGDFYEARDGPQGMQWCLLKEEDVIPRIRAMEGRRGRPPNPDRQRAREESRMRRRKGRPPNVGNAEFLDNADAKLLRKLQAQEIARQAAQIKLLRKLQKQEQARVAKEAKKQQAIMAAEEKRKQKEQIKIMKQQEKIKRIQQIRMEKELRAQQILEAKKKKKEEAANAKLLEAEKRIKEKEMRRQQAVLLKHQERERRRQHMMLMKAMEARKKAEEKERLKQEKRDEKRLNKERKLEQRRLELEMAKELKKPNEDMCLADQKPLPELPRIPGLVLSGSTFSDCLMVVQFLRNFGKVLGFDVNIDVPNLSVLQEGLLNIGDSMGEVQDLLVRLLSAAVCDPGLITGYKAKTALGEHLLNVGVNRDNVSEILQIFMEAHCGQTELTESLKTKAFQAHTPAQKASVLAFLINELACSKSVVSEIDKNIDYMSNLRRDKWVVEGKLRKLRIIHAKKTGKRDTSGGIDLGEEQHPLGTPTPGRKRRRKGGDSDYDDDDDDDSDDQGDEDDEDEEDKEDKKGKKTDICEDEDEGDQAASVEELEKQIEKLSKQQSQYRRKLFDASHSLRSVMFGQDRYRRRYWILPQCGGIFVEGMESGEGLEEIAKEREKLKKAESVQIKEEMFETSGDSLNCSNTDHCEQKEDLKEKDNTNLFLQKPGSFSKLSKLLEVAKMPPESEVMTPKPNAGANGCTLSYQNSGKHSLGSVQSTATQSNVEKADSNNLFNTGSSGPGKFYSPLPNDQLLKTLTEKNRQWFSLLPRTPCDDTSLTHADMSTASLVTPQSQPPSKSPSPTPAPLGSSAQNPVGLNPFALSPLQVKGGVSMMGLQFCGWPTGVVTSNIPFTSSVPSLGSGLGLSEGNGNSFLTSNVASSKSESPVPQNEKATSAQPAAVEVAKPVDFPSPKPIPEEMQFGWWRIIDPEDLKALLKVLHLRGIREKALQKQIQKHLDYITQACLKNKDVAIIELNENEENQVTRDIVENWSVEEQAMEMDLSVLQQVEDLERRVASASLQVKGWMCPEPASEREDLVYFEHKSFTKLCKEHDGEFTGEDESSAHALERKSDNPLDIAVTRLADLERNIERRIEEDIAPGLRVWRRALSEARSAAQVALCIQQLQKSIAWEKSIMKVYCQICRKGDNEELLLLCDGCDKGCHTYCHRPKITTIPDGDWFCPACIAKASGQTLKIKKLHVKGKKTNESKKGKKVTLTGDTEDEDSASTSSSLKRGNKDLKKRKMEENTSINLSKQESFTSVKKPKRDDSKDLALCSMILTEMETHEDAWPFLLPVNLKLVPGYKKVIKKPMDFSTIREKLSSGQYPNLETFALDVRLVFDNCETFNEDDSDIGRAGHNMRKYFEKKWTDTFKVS
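AlphaScreen displacement of biotin-H3(5-23)K14Ac peptide (50 nM final) from BAZ2B (50 nM final) in PBS pH 7.4, 0.01% Tween-20; complex preformed 30 min RT, then compounds (top 110 uM) 30 min RT, beads 20 min dark.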
JMJD2A Tudor inh = blocks the human JMJD2A Tudor domain | O75164 | AlphaScreen JMJD2A-Tudor / H3K4me3 peptide binding | Potency, µM (titrated, usually from 114 µM), for the others: at the top dose activity change, negative = inhibition, usual class: inhibitors | 4.4% of 390,000 active; note: % is set by controls: 0 for no effect and ±100 for the full control effect; nearly all actives have a fitted effect of over 50% in size
Sfp PPTase inh = Sfp phosphopantetheinyl transferase inhibition; Q9F4F7; Biochemical Sfp PPTase activity, qHTS; Potency, µM, for inactives: largest response in the series, negative = inhibition, most hits filed as inhibitors; 3.5% of 310,000 active;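 note: the enzyme is Sfp with the accession as filed and its product quenches rhodamine fluorescence; 0% = enzyme reaction without inhibitor and -100% = no enzyme wells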
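With Hepes-Na pH 7.6 buffer containing 10 mM MgCl2, Sfp (15 nM) modified BHQ-2-YbbR (12.5 uM) using rhodamine-CoA (5 uM). Two reads 30 minutes apart at 525/598 nm yielded each well's rate.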
G9a block = inhibitors of human histone lysine methyltransferase G9a. G9a H3K9 monomethylation, AlphaScreen, 2 h. Potency, µM (doses to about 102 µM), without a hit: at the top dose activity, negative = inhibition, most hits filed as inhibitors. 8.8% of 350,000 active. AID 504332; note: % is set by controls: 0 for no effect and ±100 for the full control effect; nearly all actives have a fitted effect of over 75% in size
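Step 1: enzyme (final 20 nM) with compound, 15 min RT. Step 2: substrate peptide 500 nM and SAM 20 uM, 2 h RT. Step 3: anti-H3K9me1 antibody and AlphaScreen beads, 10 min, then plate read.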
12-LOX inh = ALOX12 (human) lipoxygenase inhibition. P18054. purified 12hLO, xylenol orange hydroperoxide absorbance. Potency, µM (highest dose often 108 µM), without a hit: at the highest dose activity change, negative = inhibition, most hits filed as inhibitors. 1.1% of 580,000 active. AID 1671190; note: % is set by controls: 0 for no effect and ±100 for the full control effect
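Purified human 12hLO at 150 nM in 25 mM Hepes, 0.01% Triton X-100, pH 7.0, preincubated 15 min at room temperature with compound. Reaction started with 40 uM arachidonic acid, 30 min at room temperature. Hydroperoxide measured by Fe-xylenol orange, 573/405 nm absorbance ratio.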
Active calls of the source: *; ? = inconclusive; · = no result shown; [ ] = remark or other dose. A selection: hits, their analogues and other compounds. The true share with any hit is near 8.7%. Calls come from the whole dose curve; as a rule, active = well fitted curve in the direction sought with a large enough effect; inconclusive = small, poorly fitted or top-dose-only effect, or another doubt; inactive = no such curve, though single readings can be large; an effect the other way counts as inactive or inconclusive. Potency is the fitted concentration of half-maximal effect.

SMILES	HP1b chromo inh	BAZ2B block	JMJD2A Tudor inh	Sfp PPTase inh	G9a block	12-LOX inh
COC(=O)c1ccc(CNC(=O)COC(=O)c2cc3ccccc3oc2=O)cc1	·	·	·	·	·	27%
Cc1cc(=S)[nH]c2ccccc12	17%	-25%	-30%	?	2.8µM*	?
COC(=O)COc1ccc2c(c1)O/C(=C\c1ccco1)C2=O	-19%	?	?	56µM*	25µM*	?
CCCCNC(=S)N=Nc1c(O)n(Cc2ccccc2)c2ccccc12	?	?	?	?	32µM*	?
COc1ccc(-n2nc(C3CCN(Cc4cccn4C)CC3)[nH]c2=O)cc1	·	·	·	·	·	51%
Cc1ccc(NC(=O)CN2CCN(c3ccccn3)CC2)c(Cl)c1	27%	-5%	-19%	79µM*	-47%[59 µM]	0%
COc1ccccc1Nc1cc(C)nc2c(C)ccc([N+](=O)[O-])c12	16µM*	11µM*	10µM*	-9%	25µM*	-18%
CC1(C)CC(=O)C2=C(C1)Nc1ccccc1NC2c1cccnc1 (centres undefined)	20%	14%	-15%	6%	-12%	27%
O=C(O)/C=C/C(=O)Nc1ccc(NC(=O)c2ccccc2)c(Cl)c1	17%	19%	-13%	56µM*	50µM*	3%
O=C(CCN1C(=O)/C(=C\C=C\c2ccccc2)SC1=S)Nc1ccc(C(=O)O)cc1	50µM*	16µM*	22µM*	?	32µM*	32µM*
COc1cccc(CN2CCC3(CC2)C(OC)CN3c2cccc(F)c2)n1 (centres undefined)	·	·	·	·	·	67%
COc1ccccc1C(=O)Nc1c(NC2CCCCC2)c2ccccc2oc1=O	·	·	·	·	·	-13%
O=C(O)c1ccc(C2CCCN(C(=O)CN3CCc4ccccc4C3)C2)cc1 (centres undefined)	·	·	·	·	·	-1%
O=c1cc(-c2ccccc2)ss1	?	·	-14%	·	·	?
CC1Nc2nc(N(C)C)[nH]c(=O)c2NC1C (centres undefined)	61%	?	28µM*	-8%	3.2µM*	-26%
CSCC(C)N1CCC(n2nccc2NC(=O)CCCc2ccccc2)CC1 (centres undefined)	40%	-17%	-7%	11%	-1%	24%
O=C(Nc1ccc(-n2cccn2)cc1)C1CCN(Cc2ccccn2)CC1	21%	?	22µM*	0%	35µM*	?
COc1ccc(N2CCN(C(=O)CCc3c(C)nc4cc(-c5ccc(OC)cc5OC)nn4c3C)CC2)cc1	4%	18µM*	-15%	·	?	-22%
S=C(c1ccc(-c2ccc(Cl)c(Cl)c2)o1)N1CCOCC1	?	11µM*	35µM*	16µM*	?	·
Cc1noc(C)c1[S+](=O)([O-])N1CCC2(C1)N=C(c1ccncc1)C(=O)N2 (centres undefined)	·	·	·	·	·	20%
CNC(=O)c1ccc(-c2nc(CN3CCN(C(=O)Nc4ccc(C)c(F)c4)CC3)c(C)o2)cc1	·	·	·	·	·	2%
COc1ccc(-c2ccc3c(n2)sc2c(=O)[nH]c(=O)[nH]c23)cc1OC	·	-38%	·	-16%	3.5µM*	·
O=C(NC1CCCCCC1)C(=S)N1CCCC1	31%	6%	-14%	15%	·	2%
O=C(NC(=S)Nc1cccc2ncccc12)c1cccs1	26%	-32%	-4%	45µM*	50µM*	-18%
Cc1cccc(N/N=C/c2ccc(Cl)c(Cl)c2)c1	·	·	·	·	·	4µM*
SMILES	HP1b chromo inh	BAZ2B block	JMJD2A Tudor inh	Sfp PPTase inh	G9a block	12-LOX inh
COc1ccc(Nc2nnc(SC(C(=O)Nc3cc(C)ccc3C)c3ccccc3)s2)cc1 (centres undefined)	2%	-19%	-17%	11%	50µM*	?
CCCNC(=O)C1CCN(C(=O)c2ccc(C(F)(F)F)cc2)CC1	·	·	·	·	·	4%
COC(=O)/C(C#N)=C/c1ccc(OC)c(COc2cccc(C(F)(F)F)c2)c1	·	·	·	·	·	62%
N#Cc1nc(-c2ccccc2Cl)oc1N1CCCCC1	?	22µM*	?	-6%	35µM*	?
CC(C)NC(=O)N1CCC(c2nc(C3CCOCC3)no2)CC1	·	·	·	·	·	9%
NC(=O)CC[C@@H]1NC(=O)[C@H](CO)NC(=O)c2cc([N+](=O)[O-])cc(I)c2NCCCC[C@@H](C(N)=O)NC(=O)[C@H](Cc2ccc(O)cc2)NC1=O	7%	-36%	-32%	2%	?	·
COc1ccc(N(C(=O)C(C)C)S(=O)(=O)c2cccs2)cc1	15%	0%	-23%	0%	18%	16%
Cc1cc2c(c(/C=C/C(=O)c3ccccc3)c1)OC1(C=C2)Oc2ccccc2C(=O)N1C (centres undefined)	16%	?	-33%	-2%	50µM*	?
Cc1cccc(CNC(=O)CN2CC3CC(C2)[C@H]2CCCC(=O)N2C3)c1 (some centres undefined)	·	·	·	·	·	24%
COc1ccc(-c2c(-c3ccc(OC)cc3O)nc(N)nc2C(F)(F)F)cc1	·	·	·	·	·	-27%
O=C(c1ccc([N+](=O)[O-])cc1[N+](=O)[O-])N1CCc2ccccc21	4%	?	-29%	4%	·	?
Cc1cc(C)c2c(N)c(-c3nc4ccccc4[nH]3)sc2n1	43%	-1%	7%	2%	-6%[2.33 µM]	2%
CCOC(=O)Cn1c2c(c(=N)c3c1CCC3)CCC2	57%	58%	-1%	4%	12%[59 µM]	-1%
COc1cc(C(=O)ON=C2C=C(C)C(=O)C(C)=C2)cc(OC)c1OC	22%	1%	-25%	3%	-10%[59 µM]	11%
O=C(NCCCN1CCOCC1)c1onc(CSc2nc3ccccc3[nH]2)c1C(=O)NCCCN1CCOCC1	53%	-25%	-19%	3%	50µM*	-7%
Cc1cc(C)c(COc2ccc(/C=N/n3c(C)n[nH]c3=S)cc2)c(C)c1	?	?	79µM*	50µM*	?	?
CCN(CC)S(=O)(=O)c1ccc2c(c1)nc(CCC(=O)Nc1ccc(N3CCOCC3)cc1)n2C	-6%	-30%	-31%	-27%	45µM*	6%
CC(C)Oc1ccc(C(CCN)C2CCCCC2)cc1 (centres undefined)	79µM*	50µM*	22µM*	?	16µM*	?
O=S(=O)(N[C@H]1CO[C@H]2[C@@H]1OC[C@@H]2n1cc(-c2ccccn2)nn1)c1cccs1	·	·	·	·	·	63µM*
C[C@@H]1NC(=O)c2cc([N+](=O)[O-])cc(I)c2NCCCC[C@@H](C(N)=O)NC(=O)[C@H](CCC(=O)O)NC1=O	10%	-33%	-17%	-11%	40µM*	·
CC(C)CCNC(=O)NC(=O)COC(=O)/C=C/c1cc(Br)ccc1F	-9%	16%	14µM*	14%	-10%	·

Screening data deposited in PubChem BioAssay by National Center for Advancing Translational Sciences (NCATS).
